Measurements published in PubChem BioAssay (NCATS).
Where “and” joins values, the source holds several entries; their conditions need not be identical. Equal entries are not always repeated. Records with an inconclusive call do not appear. Calls of active or inactive are those of the source. Calls follow the shape of the dose curve; as a rule, active = well fitted curve in either direction with a large enough effect (not every such curve was filed as active); inconclusive = small, poorly fitted or top-dose-only effect, or another doubt; inactive = flat fitted curve, though single readings scatter.
% is scaled to controls: 0 for no effect and ±100 for the full control effect.

Experiment: AP1 Signaling Pathway (AID 357);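 also: ME-180 reporter cells stimulated with EGF at its EC50 level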
Details: ME-180 AP-1-bla reporter, EGF-induced, beta-lactamase ratio, 5 h; at 17.2 µM (top of the series)
Excerpt: NCGC Assay Overview: Activator protein-1 (AP-1), a transcription factor, plays an important role in tumor genesis by regulating genes involved in cell proliferation, differentiation, apoptosis, and angiogenesis. AP-1 activity is induced by a complex network of signaling pathways that involves extracellular signals, such as growth factors. The AP-1 protein complex formed from c-Fos and c-Jun binding to the AP-1 response element results in transcriptional activation of genes containing such elements within their promoter. Low molecular weight molecules have been discovered and developed to modulate various components of these signaling pathways, for example, MAP kinase inhibitors. However, many points of pathway modulation remain untested due to the lack of chemical probes making this signaling locus of general interest. Using a beta-lactamase reporter-gene under control of the AP-1 response element, a cell-based assay [CellSensor(TM) AP-1-bla ME-180 developed by Invitrogen Corp.] was used to measure EGF-induced signaling. Library compounds were measured for their ability to modulate positively or negatively the action of EC50 EGF on reporter gene activity. Compounds were screened in a titration series in 1536-well format. Positive and negative modulators were identified based on the AC50 values derived from the screening data.
NCGC Assay Protocol Summary: 2500 cells/5uL in Opti-MEM medium containing 0.5% dialyzed FBS, 0.1 mM NEAA, 1 mM sodium pyruvate and 10 mM HEPES was dispensed into 1536-well plates and cells were cultured at 37 degrees Celsius overnight. […] After centrifugation at 1000 rpm for 2 seconds the plates were incubated at 37 degrees Celsius for 5 hours. 1 uL of CCF4-dye mixture was added to each well. After incubated at room temperature for 2.5 hours the plates were measured on an EnVision plate reader at Excitation 405nm, Emission1=460nm and Emission 2=530nm. The %Activity was determined from the ratio of 460nm/530nm.
For `N[C@@H](Cc1ccc(O)c(O)c1)C(=O)O`, the activity change, negative = inhibition was -2.87% (inactive).

Same assay, conditions: ME-180 AP-1-bla reporter, EGF-induced, beta-lactamase ratio, 5 h; at 17.2 µM (top of the series) unless noted
With `CCC(=O)O[C@]1(C(=O)CCl)[C@@H](C)C[C@H]2[C@@H]3CCC4=CC(=O)C=C[C@]4(C)[C@@]3(F)[C@@H](O)C[C@@]21C` the activity change, negative = inhibition was 3.85% (inactive). With `COc1ccc2cc3[n+](cc2c1OC)CCc1cc2c(cc1-3)OCO2` the activity change, negative = inhibition was 10.1% (inactive). In the case of `Clc1ccccc1CN1CCc2sccc2C1`, the activity change, negative = inhibition is reported as -15.6% (inactive) and -18.3% (inactive). For `COc1cc2ncnc(Nc3cccc(Cl)c3)c2cc1OC`, the activity change, negative = inhibition was -106% [at 38 µM] (active). In the case of `COC(=O)Nc1nc2ccc(Sc3ccccc3)cc2[nH]1`, the activity change, negative = inhibition is reported as 1.3% (inactive) and 6.61% (inactive). In the case of `Cc1nnc(NS(=O)(=O)c2ccc(N)cc2)s1`, the activity change, negative = inhibition is reported as 7.08% (inactive) and 5.89% (inactive). In the case of `COc1ncnc(NS(=O)(=O)c2ccc(N)cc2)c1OC`, the activity change, negative = inhibition is reported as -3.45% (inactive). For `Cc1noc(NS(=O)(=O)c2ccc(N)cc2)c1C`, the activity change, negative = inhibition was 3.21% (inactive) and 4.22% (inactive). In the case of `CCn1cc(C(=O)O)c(=O)c2cc(F)c(N3CCNCC3)cc21`, the activity change, negative = inhibition is reported as -6.52% (inactive) and 0.998% (inactive). With `Nc1ccc(S(=O)(=O)Nc2ccccn2)cc1` the activity change, negative = inhibition was -6.81% (inactive) and -4.21% (inactive). With `O=C(O)c1cn(C2CC2)c2cc(N3CCNCC3)c(F)cc2c1=O` the activity change, negative = inhibition was 3.13% (inactive). For `CC[C@H](C)C(=O)O[C@H]1C[C@@H](C)C=C2C=C[C@H](C)[C@H](CC[C@@H]3C[C@@H](O)CC(=O)O3)[C@H]21`, the activity change, negative = inhibition was -19.5% (inactive). For `COC(=O)Nc1nc2ccc(C(=O)c3ccccc3)cc2[nH]1`, the activity change, negative = inhibition was 17.1% (inactive) and -8.17% (inactive). For `C1CCC(C(CC2CCCCN2)C2CCCCC2)CC1` (stereo not given), the activity change, negative = inhibition was 22.4% (inactive). With `COc1cnc(NS(=O)(=O)c2ccc(N)cc2)nc1` the activity change, negative = inhibition was -7.19% (inactive). With `Nc1[nH]c(=O)ncc1F` the activity change, negative = inhibition was 0.602% (inactive). With `Cc1cccc(Nc2ccncc2S(=O)(=O)NC(=O)NC(C)C)c1` the activity change, negative = inhibition was -9.3% (inactive). For `NS(=O)(=O)c1cc2c(cc1Cl)NC(C(Cl)Cl)NS2(=O)=O` (stereo not given), the activity change, negative = inhibition was 12.3% (inactive). With `COc1cc([C@@H]2c3cc4c(cc3[C@H](O)[C@H]3COC(=O)[C@H]23)OCO4)cc(OC)c1OC` the activity change, negative = inhibition was 20.7% (inactive). For `CCN(CC)CC#CCOC(=O)C(O)(c1ccccc1)C1CCCCC1` (stereo not given), the activity change, negative = inhibition was -4.6% (inactive). In the case of `Cc1cc(NS(=O)(=O)c2ccc(N)cc2)no1`, the activity change, negative = inhibition is reported as 3.59% (inactive) and 0.387% (inactive). With `Nc1nc(F)nc2c1ncn2[C@@H]1O[C@H](CO)[C@@H](O)[C@@H]1O` the activity change, negative = inhibition was -4.13% (inactive). For `Cc1cccc(N(C)C(=S)Oc2ccc3ccccc3c2)c1`, the activity change, negative = inhibition was -6.52% (inactive) and 9.03% (inactive). With `COc1cc(NS(=O)(=O)c2ccc(N)cc2)nc(OC)n1` the activity change, negative = inhibition was 1.62% (inactive) and 1.87% (inactive). In the case of `CC(=O)[C@H]1CC[C@H]2[C@@H]3CCC4=CC(=O)CC[C@]4(C)[C@H]3CC[C@]12C`, the activity change, negative = inhibition is reported as 1.43% (inactive). With `COc1ccccc1OCC(O)COC(N)=O` (stereo not given) the activity change, negative = inhibition was 9.66% (inactive). In the case of `CC1=NN(c2ccccc2)C(=O)C1`, the activity change, negative = inhibition is reported as -7.19% (inactive). With `Cc1ncc([N+](=O)[O-])n1CCO` the activity change, negative = inhibition was 7.25% (inactive) and 11.7% (inactive). With `CCCCOc1ccc(CC(=O)NO)cc1` the activity change, negative = inhibition was -22.1% (inactive) and -10.8% (inactive). In the case of `CCc1cc(C(N)=S)ccn1`, the activity change, negative = inhibition is reported as -4.73% (inactive). In the case of `NC(=O)c1cccc(N)c1`, the activity change, negative = inhibition is reported as 11.6% [at 38 µM] (inactive). In the case of `CCOC(=O)c1ccc(OC(=O)CCCCCN=C(N)N)cc1`, the activity change, negative = inhibition is reported as 1.04% (inactive). With `CNNCc1ccc(C(=O)NC(C)C)cc1` the activity change, negative = inhibition was -1.4% (inactive). With `CCCOc1ccc(C(=O)OCCN(CC)CC)cc1N` the activity change, negative = inhibition was 5.39% (inactive). With `OCc1ccc(-c2nn(Cc3ccccc3)c3ccccc23)o1` the activity change, negative = inhibition was -16.4% [at 38 µM] (inactive). With `CC(C)(Sc1cc(C(C)(C)C)c(O)c(C(C)(C)C)c1)Sc1cc(C(C)(C)C)c(O)c(C(C)(C)C)c1` the activity change, negative = inhibition was 1.37% (inactive). In the case of `NNC(=O)c1ccncc1`, the activity change, negative = inhibition is reported as 11.8% (inactive) and 7.05% (inactive). In the case of `CCn1cc(C(=O)O)c(=O)c2cc(F)c(N3CCNCC3)nc21`, the activity change, negative = inhibition is reported as -5.75% (inactive) and 5.53% (inactive).

Same assay, conditions: ME-180 (cervical carcinoma) AP-1-bla reporter, EGF-induced, beta-lactamase ratio, 5 h; at 38 µM (top of the series)
In the case of `N[C@@H](Cc1ccc(O)c(O)c1)C(=O)O`, the activity change, negative = inhibition is reported as -2.2% (inactive).
